Here are results for ten compounds from PubChem BioAssay (NCI).

Each structure is given as a SMILES string. Compounds without any hit were thinned out: in the full panel of roughly 79,000, 15% have a hit. Unmarked numbers belong to inactive results. Calls of active or inactive are those of the source. No stated cut-off is given here; in the data, active means growth inhibition above about 70%; inactive means the rest.

The nature of assay [1]: NCI Yeast Anticancer Drug Screen. Data for the rad50 strain (AID 155).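 Further: 0% = growth of vehicle-only cultures of the same strain.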 The conditions noted are these: S. cerevisiae rad50 strain growth inhibition, stronger effect = higher value. Summed up:
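Readout: growth inhibition relative to vehicle-treated cultures. Compound exposure was carried out in a genetically defined yeast strain deficient in DNA damage repair.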

Assay [2] can be described thus: NCI Yeast Anticancer Drug Screen. Data for the mec2-1 strain (AID 157). The note with it: S. cerevisiae mec2-1 strain, stronger effect = higher value. Summed up:
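Using mec2-1 yeast: add compound, measure growth, express inhibition versus vehicle-treated cultures.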

The nature of assay [3]: NCI Yeast Anticancer Drug Screen. Data for the sgs1 mgt1 strain (AID 161).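 Further: 0% = growth of cultures given vehicle only.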 The note with it: S. cerevisiae sgs1 mgt1 strain, stronger effect = higher value. Summed up: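 Compounds are added to genetically altered yeast, and growth is compared with cultures given vehicle alone to give percent inhibition.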
Assay [4] is described as follows: NCI Yeast Anticancer Drug Screen. Data for the cln2 rad14 strain (AID 165).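 Further: 0% = growth equal to vehicle treated cultures.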 The note with it: S. cerevisiae cln2 rad14 strain, stronger effect = higher value. A digest of the protocol:
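Yeast strain cln2 rad14, bearing defects in cell cycle control and DNA repair, serves as the test system; values reflect growth inhibition compared with vehicle.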

Assay [5] is described as follows: NCI Yeast Anticancer Drug Screen. Data for the bub3 strain (AID 167). The note with it: S. cerevisiae bub3 mutant strain, stronger effect = higher value. Summed up: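 Readout: yeast growth inhibition, expressed relative to vehicle-only wells. The test organism is a mutant strain from a panel with lesions in DNA repair or checkpoint genes.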
The nature of assay [6]: NCI Yeast Anticancer Drug Screen. Data for the mlh1 rad18 strain (AID 175). The conditions noted are these: S. cerevisiae mlh1 rad18 strain growth inhibition, stronger effect = higher value. A digest of the protocol:
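Steps: expose repair-defective yeast to compound; measure growth; express inhibition against vehicle-treated controls.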

[7] abbreviates: at 5.0 µM (retest, dose inferred, filed as 0.5).
Where [8] appears, read: at 50.0 µM (retest, dose inferred, filed as 5.0).

Regarding `CC(C)CCC(C)(C)c1cc(O)ccc1O`, the growth inhibition in assay [1] (setting [7]) is 35%; in assay [1] (setting [8]) it was 99% (active); in assay [1] (at 50.0 µM), 98.4% (active); in assay [2] (setting [7]) it was 13%; in assay [2] (setting [8]), 99% (active); in assay [2] (at 50.0 µM) it was 99.5% (active). In addition, the growth inhibition in assay [3] (setting [7]) is 16%; in assay [3] (setting [8]), 98% (active); in assay [3] (at 50.0 µM) it was 75.7% (active); in assay [4] (setting [7]), 14%; in assay [4] (setting [8]), 92% (active); in assay [4] (at 50.0 µM), 87.5% (active). In addition, the growth inhibition is 79% (active) in assay [5] (setting [7]); 98% (active) in assay [5] (setting [8]); 98.8% (active) in assay [5] (at 50.0 µM); 35% in assay [6] (setting [7]); 99% (active) in assay [6] (setting [8]); 97.6% (active) in assay [6] (at 50.0 µM).

As to `Cc1ccc(C(=O)N2CCN(C(=O)c3ccc(C)cc3)c3ccccc32)cc1`, the growth inhibition in assay [1] (setting [7]) was -14%; in assay [1] (setting [8]), 6%; in assay [1] (at 50.0 µM), 42.5%; in assay [2] (setting [7]), -13%; in assay [2] (setting [8]), -19%; in assay [2] (at 50.0 µM), 33.7%. The growth inhibition in assay [3] (setting [7]) is -10%; in assay [3] (setting [8]), 30%; in assay [3] (at 50.0 µM) it was 40.8%; in assay [4] (setting [7]), -7%; in assay [4] (setting [8]), 14%; in assay [4] (at 50.0 µM), 36.6%. In addition, the growth inhibition in assay [5] (setting [7]) is -3%; in assay [5] (setting [8]), 43%; in assay [5] (at 50.0 µM), 75.8% (active); in assay [6] (setting [7]), -26%; in assay [6] (setting [8]) it was 14%; in assay [6] (at 50.0 µM), 18.9%.

Consider `COC1=CC(=O)c2c(O)c3c(c(O)c2C1=O)OC1(Oc2c(cc4cc(C)oc(=O)c4c2O)CC1O)C3O` (stereo not given), for which the growth inhibition in assay [1] (setting [7]) is 96% (active); in assay [1] (setting [8]) it was 97% (active); in assay [1] (at 50.0 µM), 91.1% (active); in assay [2] (setting [7]) it was 98% (active); in assay [2] (setting [8]) it was 99% (active); in assay [2] (at 50.0 µM), 92.5% (active). The growth inhibition in assay [3] (setting [7]) is 97% (active); in assay [3] (setting [8]), 98% (active); in assay [3] (at 50.0 µM), 92.8% (active); in assay [4] (setting [7]), 98% (active); in assay [4] (setting [8]) it was 99% (active); in assay [4] (at 50.0 µM), 90.5% (active). The growth inhibition in assay [5] (setting [7]) is 99% (active); in assay [5] (setting [8]) it was 99% (active); in assay [5] (at 50.0 µM), 91% (active); in assay [6] (setting [7]), 97% (active); in assay [6] (setting [8]), 98% (active); in assay [6] (at 50.0 µM), 91% (active).

Turning to `O=C(O)c1ccccc1SC(Sc1ccccc1C(=O)O)c1cccc(Cl)c1`, the growth inhibition in assay [1] (setting [7]) was 8%; in assay [1] (setting [8]), 92% (active); in assay [1] (at 50.0 µM) it was 88% (active); in assay [2] (setting [7]) it was 7%; in assay [2] (setting [8]), 97% (active); in assay [2] (at 50.0 µM), 80% (active). Further, the growth inhibition is 22% in assay [3] (setting [7]); 99% (active) in assay [3] (setting [8]); 97% (active) in assay [3] (at 50.0 µM); -1% in assay [4] (setting [7]); 87% (active) in assay [4] (setting [8]); 90% (active) in assay [4] (at 50.0 µM). For the same compound, the growth inhibition is 9% in assay [5] (setting [7]); 97% (active) in assay [5] (setting [8]); 81.5% (active) in assay [5] (at 50.0 µM); 15% in assay [6] (setting [7]); 97% (active) in assay [6] (setting [8]); 98% (active) in assay [6] (at 50.0 µM).

Regarding `CC(C)(C)C1CCC(SCCO)CC1` (stereo not given), the growth inhibition is -22% in assay [1] (setting [7]); 98% (active) in assay [1] (setting [8]); 97.5% (active) in assay [1] (at 50.0 µM); -2% in assay [2] (setting [7]); 95% (active) in assay [2] (setting [8]); 91.9% (active) in assay [2] (at 50.0 µM). Moreover, the growth inhibition in assay [3] (setting [7]) is -3%; in assay [3] (setting [8]) it was 98% (active); in assay [3] (at 50.0 µM), 97.7% (active); in assay [4] (setting [7]), -9%; in assay [4] (setting [8]) it was 97% (active); in assay [4] (at 50.0 µM), 90% (active). In addition, the growth inhibition in assay [5] (setting [7]) is -8%; in assay [5] (setting [8]), 98% (active); in assay [5] (at 50.0 µM) it was 95% (active); in assay [6] (setting [7]), 14%; in assay [6] (setting [8]), 99% (active); in assay [6] (at 50.0 µM), 95.4% (active).

`CCCCCCC(=O)OCCN(CCOC(=O)CCCCCC)C(=O)C(C)OC(=O)CCCCCC` (stereo not given): the growth inhibition in assay [1] (setting [7]) is 2%; in assay [1] (setting [8]), 56%; in assay [1] (at 50.0 µM), 91.7% (active); in assay [2] (setting [7]), 4%; in assay [2] (setting [8]), 19%; in assay [2] (at 50.0 µM), 85.4% (active). Besides, the growth inhibition was 2% in assay [3] (setting [7]); 62% in assay [3] (setting [8]); 98.4% (active) in assay [3] (at 50.0 µM); 1% in assay [4] (setting [7]); 18% in assay [4] (setting [8]); 66.2% in assay [4] (at 50.0 µM). The growth inhibition is -1% in assay [5] (setting [7]); 66% in assay [5] (setting [8]); 98.2% (active) in assay [5] (at 50.0 µM); -3% in assay [6] (setting [7]); 58% in assay [6] (setting [8]); 97.6% (active) in assay [6] (at 50.0 µM).

Turning to `Cc1ccccc1C(=O)c1ccc(O)c2ccccc12`, the growth inhibition was -6% in assay [1] (setting [7]); 90% (active) in assay [1] (setting [8]); 99.4% (active) in assay [1] (at 50.0 µM); 4% in assay [2] (setting [7]); 82% (active) in assay [2] (setting [8]); 94.5% (active) in assay [2] (at 50.0 µM). In addition, the growth inhibition is 9% in assay [3] (setting [7]); 94% (active) in assay [3] (setting [8]); 64.3% in assay [3] (at 50.0 µM); -10% in assay [4] (setting [7]); 65% in assay [4] (setting [8]); 29.3% in assay [4] (at 50.0 µM). The growth inhibition in assay [5] (setting [7]) is 4%; in assay [5] (setting [8]) it was 71% (active); in assay [5] (at 50.0 µM), 55.2%; in assay [6] (setting [7]), 32%; in assay [6] (setting [8]), 94% (active); in assay [6] (at 50.0 µM), 99.4% (active).

`O=P1(Cc2ccccc2)c2ccccc2-c2ccccc21`: the growth inhibition in assay [1] (setting [7]) was -21%; in assay [1] (setting [8]), 99% (active); in assay [1] (at 50.0 µM), 85.6% (active); in assay [2] (setting [7]) it was -17%; in assay [2] (setting [8]) it was 99% (active); in assay [2] (at 50.0 µM) it was 91.1% (active). Further, the growth inhibition in assay [3] (setting [7]) is -24%; in assay [3] (setting [8]), 97% (active); in assay [3] (at 50.0 µM), 88.9% (active); in assay [4] (setting [7]) it was -18%; in assay [4] (setting [8]) it was 96% (active); in assay [4] (at 50.0 µM) it was 89.4% (active). The growth inhibition was -33% in assay [5] (setting [7]); 99% (active) in assay [5] (setting [8]); 88.7% (active) in assay [5] (at 50.0 µM); 4% in assay [6] (setting [7]); 99% (active) in assay [6] (setting [8]); 84.3% (active) in assay [6] (at 50.0 µM).

Take `CCC(CC=C(C)C)(CC=C(C)C)c1ccncc1` (tested in a mixture with another compound): the growth inhibition in assay [1] (setting [7]) was -7%; in assay [1] (setting [8]), 84% (active); in assay [1] (at 50.0 µM), 97.8% (active); in assay [2] (setting [7]) it was -8%; in assay [2] (setting [8]) it was 76% (active); in assay [2] (at 50.0 µM), 99% (active). The growth inhibition was 1% in assay [3] (setting [7]); 80% (active) in assay [3] (setting [8]); 98.9% (active) in assay [3] (at 50.0 µM); -5% in assay [4] (setting [7]); 50% in assay [4] (setting [8]); 70.5% (active) in assay [4] (at 50.0 µM). Further, the growth inhibition was 1% in assay [5] (setting [7]); 76% (active) in assay [5] (setting [8]); 93.2% (active) in assay [5] (at 50.0 µM); -4% in assay [6] (setting [7]); 74% (active) in assay [6] (setting [8]); 96.2% (active) in assay [6] (at 50.0 µM).

For `CC(C)=CCC(CC=C(C)C)c1ccncc1` (tested in a mixture with another compound), the growth inhibition in assay [1] (setting [7]) is 16%; in assay [1] (setting [8]), 99% (active); in assay [1] (at 50.0 µM), 99.2% (active); in assay [2] (setting [7]), 15%; in assay [2] (setting [8]), 99% (active); in assay [2] (at 50.0 µM), 99.5% (active). Further, the growth inhibition in assay [3] (setting [7]) was -92%; in assay [3] (setting [8]), 100% (active); in assay [3] (at 50.0 µM), 99.5% (active); in assay [4] (setting [7]) it was 5%; in assay [4] (setting [8]), 98% (active); in assay [4] (at 50.0 µM), 99.4% (active). Further, the growth inhibition is 21% in assay [5] (setting [7]); 99% (active) in assay [5] (setting [8]); 98.8% (active) in assay [5] (at 50.0 µM); 49% in assay [6] (setting [7]); 99% (active) in assay [6] (setting [8]); 99.5% (active) in assay [6] (at 50.0 µM).
